Source: PubChem BioAssay
DT40 TDP1 no CPT – qHTS for Inhibitors of human tyrosyl-DNA phosphodiesterase 1 (TDP1): qHTS in cells in absence of CPT. DT40 Tdp1-/- hTDP1 cells, no CPT, ATP luminescence, 48 h. Potency, µM (doses to about 46.2 µM), actives largely listed as inhibitors. actives 15% (n = 420,000); note: nearly all actives have a fitted effect of over 55% in size
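DT40 Tdp1-/-;hTDP1 cells, no CPT (DMSO vehicle only), 400 cells/well; compounds pin-transferred; ≥48 hr, 37 °C; CellTiter-Glo 30 min RT dark, luminescence read.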
TDP1 cell CPT – DT40-hTDP1 cell growth loss with CPT | chicken DT40 Tdp1-/-;hTDP1 cells + 20 nM CPT, ATP luminescence, 48 h | actives 12% (n = 420,000) | Potency, µM (titrated, usually from 46.2 µM), actives largely listed as inhibitors; note: nearly all actives have a fitted effect of over 55% in size
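Chicken DT40 Tdp1-/- cells complemented with human TDP1, 400 cells/well, exposed to compounds plus 20 nM camptothecin for at least 48 h at 37 C; viability read as ATP content by CellTiter-Glo luminescence.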
Gal4-VP16 FLuc – inhibits Gal4-VP16 luciferase reporter, ROR gamma counter-screen | Drosophila S2 Gal4-VP16 UAS-luciferase, luminescence, 20 h | Potency, µM (titrated, usually from 53.6 µM), most hits filed as inhibitors | actives 3.5% (n = 310,000) | AID 2546;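 note: Gal4-VP16 expression switched on by copper sulfate through the metallothionein promoter; nearly all actives have a fitted effect of over 50% in size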
IL1B secr inh – blocks inflammasome-driven IL-1 beta release. THP-1 LPS/ATP IL-1B secretion, AlphaLISA, 16 h; active compounds read low. activity change, % at 57.5 µM. actives 4.7% (n = 360,000). AID 743279; in the data active = activity change below about -50%; inconclusive = mostly about -30% to -49%
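THP-1 cells pretreated 1 hr with compounds (up to 57.5 uM final), then stimulated with LPS (250 ng/mL final) plus ATP (1.25 mM final); secreted IL-1B measured by AlphaLISA after 16 hr, decreased signal indicating inhibition.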
RORgamma inh – inhibitors of mouse ROR gamma transcriptional activity; P51450; Drosophila S2 Gal4-RORgamma UAS-luciferase reporter, 20 h; Potency, µM (titrated, usually from 53.6 µM), actives largely listed as inhibitors; actives 5.4% (n = 310,000); AID 2551; note: nearly all actives have a fitted effect of over 60% in size
Target sequence (P51450 whole entry, looked up, the tested form may be a part): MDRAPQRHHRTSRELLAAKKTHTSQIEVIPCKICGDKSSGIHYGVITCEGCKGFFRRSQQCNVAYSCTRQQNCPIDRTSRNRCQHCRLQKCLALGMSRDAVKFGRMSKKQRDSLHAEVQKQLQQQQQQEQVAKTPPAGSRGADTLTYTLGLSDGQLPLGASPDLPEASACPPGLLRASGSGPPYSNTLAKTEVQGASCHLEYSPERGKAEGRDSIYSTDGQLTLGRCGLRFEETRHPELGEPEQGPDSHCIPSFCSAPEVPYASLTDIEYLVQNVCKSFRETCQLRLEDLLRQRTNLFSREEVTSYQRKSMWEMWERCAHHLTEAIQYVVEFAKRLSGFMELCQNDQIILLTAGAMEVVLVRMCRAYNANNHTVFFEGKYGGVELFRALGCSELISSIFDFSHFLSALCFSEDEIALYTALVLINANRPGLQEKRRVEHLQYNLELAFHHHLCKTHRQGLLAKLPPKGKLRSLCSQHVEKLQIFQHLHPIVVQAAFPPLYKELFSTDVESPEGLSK
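Using a luciferase readout, inhibitors were identified by reduced reporter activity in Drosophila cells coexpressing a copper-inducible Gal4–ROR gamma fusion and UAS-driven Photinus luciferase, incubated 20 hr after 700 uM copper sulfate.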
ELG1 DNA repair – inhibitors of ELG1-dependent DNA repair in HEK293T cells; actives 2.3% (n = 330,000); HEK293T ELG1-luciferase reporter, luminescence, 16 h; DNA damage induced by 5-fluorouridine; Potency, µM (titrated, usually from 46.1 µM), actives largely listed as inhibitors; note: nearly all actives have a fitted effect of over 55% in size
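Step one: seed 2,000 cells per well. Step two: pin-transfer compound or DMSO alongside 5-fluorouridine. Step three: incubate 16 hr, 37 °C, 5% CO2. Step four: add ONE-Glo, wait 30 min, read luminescence.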
Numbers stand for hits; – = inactive; ? = inconclusive; · = no result given. This is a sample that favours compounds with a hit; in the whole collection about 21% have one here. Unless noted, calls come from the whole dose curve; as a rule, active = well fitted curve in the direction sought with a large enough effect; inconclusive = small, poorly fitted or top-dose-only effect, or another doubt; inactive = no such curve, though single readings can be large; an effect the other way counts as inactive or inconclusive.

SMILES | DT40 TDP1 no CPT | TDP1 cell CPT | Gal4-VP16 FLuc | IL1B secr inh | RORgamma inh | ELG1 DNA repair
Cc1ccc(C(=O)NCCc2nc3ccccc3[nH]2)cc1[N+](=O)[O-] | ? | – | – | – | – | ?
CCOc1ccc(N2CC(NC(=O)c3ccco3)CC2=O)cc1 (centres undefined) | – | – | · | · | · | ·
COc1ccc(/C=N/n2c(=O)[nH]c3c([nH]c4ccc(C)cc43)c2=O)cc1CN1CCOCC1 | ? | ? | – | – | – | –
N#C/C(=C\c1c(Cl)cccc1Cl)c1nc2ccccc2o1 | – | – | – | ? | ? | –
CC(=O)Nc1cccc(NC(=O)c2cccc(Cl)c2)c1 | – | – | · | – | · | ·
O=C(COc1ccc(-c2ccccc2)cc1)Nc1cccnc1 | 20.6µM | 18.4µM | · | – | · | ?
O=C(NCCN1C(=O)S/C(=C\c2ccc(Cl)cc2)C1=O)c1ccc(F)c(S(=O)(=O)N2CCOCC2)c1 | 5.8µM | 6.5µM | – | – | ? | ?
Cc1ccc(SCCC(=O)Nc2ccccc2Br)cc1 | – | – | ? | – | – | –
CCN(CC(=O)Nc1cc(Cl)ccc1Cl)C(=O)c1ccc(-n2cccn2)cc1 | – | ? | · | – | · | ?
CN(C(=O)c1cccc(NC(=O)C2CCN(C(=O)OC(C)(C)C)CC2)c1)C1CCCCC1 | 13µM | 21µM | · | – | · | 23µM
Cc1cc(C)c2c(c1)SC1=NC(c3ccccc3)(C(F)(F)F)NC(=O)N12 (centres undefined) | ? | ? | – | -56 | – | ?
COc1cc([N+](=O)[O-])cc(/C=C2/SC(=S)N(Cc3ccccc3)C2=O)c1O | 7.31µM | 16.4µM | 5.01µM | – | ? | ?
COc1cc(/C=C(/C#N)c2nc(-c3cc4ccccc4oc3=O)cs2)ccc1O | 2.9µM | – | · | · | · | ·
CC[C@]12c3[nH]c4cc(CCC(=O)N(C)C)ccc4c3CCN1C(=O)[C@@H](CC(=O)NCCc1ccccn1)C[C@@H]2C(=O)N1CCN(C(=O)C2CC2)CC1 | – | – | · | – | · | –
Cc1noc(C)c1S(=O)(=O)N(CC(=O)N1CCCC1)c1ccc(C(C)C)cc1 | ? | ? | – | – | – | –
O=C(NCc1ccc(OC(F)(F)F)cc1)C1CC(c2ccc(C(F)(F)F)cc2)=NO1 (centres undefined) | ? | ? | · | – | · | ·
CCc1nc2ccc(C(=O)NCCCn3ccnc3)cn2c1N(CC)CCOC | – | – | · | – | · | ·
CN1CCN(c2cc(-c3ccccc3C(F)(F)F)ncn2)CC1 | – | – | – | · | – | ·
Cn1c(OCc2cccnc2)nc2c1c(=O)n(Cc1ccc(Cl)cc1)c(=O)n2C | 18µM | 12µM | · | – | · | ·
CCCCN1CCC2C=CCC(C(=O)O)C2C1=O (centres undefined) | · | · | – | · | ? | ·
O=C(NC(c1ccccc1)c1ccc2ccccc2n1)C1CCN(CCOc2ccc(Cl)cc2)CC1 (centres undefined) | 16µM | 23µM | · | -100 | · | ·
N#C/C(=C\c1ccc2c(c1)OCCO2)C(=O)Nc1nccs1 | – | – | – | – | – | ?
Cc1ccc(NC(=O)c2ccc3c(c2)NC(=O)c2ccccc2S3)cc1 | 2.6µM | 3.7µM | · | · | · | ·
O=S(=O)(c1cccc(C(F)(F)F)c1)N1CCC(c2nc3ccccc3[nH]2)CC1 | 23µM | ? | – | – | – | –
CCS(=O)(=O)NCCc1csc(-c2ccc(OC)c(OC)c2)n1 | ? | – | – | – | – | –
SMILES | DT40 TDP1 no CPT | TDP1 cell CPT | Gal4-VP16 FLuc | IL1B secr inh | RORgamma inh | ELG1 DNA repair
COc1ccc(Nc2nc(-c3ccccc3)nc3ccccc23)cc1S(=O)(=O)N1CCOCC1 | 8.2µM | 15µM | – | -74 | ? | 8.2µM
NCC1CC2c3ccccc3C1c1ccccc12 (centres undefined) | ? | – | – | -78 | – | –
OC1c2c(F)cccc2N=C2CCCCN21 (centres undefined) | ? | 8.2µM | · | – | · | ·
Cc1ccc(S(=O)(=O)N[C@H](C(=O)NC2CCC(C)CC2)C(C)C)cc1 (some centres undefined) | 18.4µM | ? | · | – | · | –
COc1ccc(Cc2cnc(N)nc2N)cc1OC | ? | ? | – | · | – | ·
CCCCc1nc2ccccc2n2c(-c3ccc(OC)cc3)c3c(=O)n(C)c(=O)n(C)c3c12 | 18µM | ? | · | · | · | ·
